p97 inhibitor: blocks human p97 ATPase activity; P55072; recombinant p97 ATPase, Kinase-Glo ATP luminescence, 3 h; inhibition, % at 8 µM; 0.42% of 220,000 active; in the data active means inhibition above about 15%
PHOSPHO1 block: PHOSPHO1 (human) inhibition. Q8TCT1. recombinant PHOSPHO1, absorbance phosphatase assay. inhibition, % at 13.3 µM. 1.1% of 290,000 active. AID 1565; in the data active means inhibition above about 60%
G6PDH CS: L. mesenteroides G6PDH inhibition counter-screen. Purified L. mesenteroides G6PDH, diaphorase/resazurin coupled fluorescence, 45 min. 0.12% of 200,000 active. AID 1020. inhibition, % at 5 µM; in the data active means inhibition above about 50%
M18AAP inhibitor: blocks P. falciparum M18 aspartyl aminopeptidase | 1.2% of 290,000 active | AID 1822 | inhibition, % at 7.35 µM | recombinant PfM18AAP, H-Glu-NHMec fluorogenic cleavage;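 active means inhibition above the campaign mean inhibition over all tested compounds plus 3 SD, cut at about 28% in these data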
HDAC3 inhib: human HDAC3 inhibition. 0.15% of 320,000 active. inhibition, % at 8.3 µM. O15379. recombinant HDAC3, fluorogenic peptide/trypsin coupled, fluorescence; in the data active means inhibition above about 26%, passing the limit was not always enough
Target sequence (O15379 whole entry, looked up): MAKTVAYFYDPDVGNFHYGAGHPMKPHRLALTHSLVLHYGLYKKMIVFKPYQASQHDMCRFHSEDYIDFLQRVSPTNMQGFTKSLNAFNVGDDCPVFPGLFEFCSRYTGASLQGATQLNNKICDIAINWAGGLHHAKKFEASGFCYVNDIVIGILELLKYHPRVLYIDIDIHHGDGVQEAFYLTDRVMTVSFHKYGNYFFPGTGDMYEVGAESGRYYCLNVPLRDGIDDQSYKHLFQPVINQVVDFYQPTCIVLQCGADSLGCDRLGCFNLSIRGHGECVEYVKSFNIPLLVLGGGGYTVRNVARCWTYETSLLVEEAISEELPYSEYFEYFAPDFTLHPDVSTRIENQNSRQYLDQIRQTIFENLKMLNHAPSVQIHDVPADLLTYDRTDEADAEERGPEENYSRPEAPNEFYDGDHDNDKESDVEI
UBC9 SUMO inh: SUMOylation inhibition; AID 2006; 0.36% of 290,000 active; inhibition, % at 35 µM; HTRF SUMOylation assay, SAE1/SAE2 + UBC9, in vitro; P63279; in the data active means inhibition above about 50%, passing the limit was not always enough
Target sequence (P63279 whole entry, looked up): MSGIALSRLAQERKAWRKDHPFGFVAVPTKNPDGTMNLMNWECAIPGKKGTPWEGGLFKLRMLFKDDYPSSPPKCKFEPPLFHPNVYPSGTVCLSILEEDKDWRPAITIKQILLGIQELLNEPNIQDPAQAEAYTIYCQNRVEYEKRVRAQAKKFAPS
Large screens that a line does not name were inactive. Sampled rows, rich in hits. Any-hit rate of the full collection: about 2.5%.

Cc1cnc(NC(=O)c2ccc3c(c2)C(=O)N(Cc2cccnc2)C3=O)s1	PHOSPHO1 block 63 (no result: p97 inhibitor, G6PDH CS)
Cc1[nH]c2ccccc2c1C(=O)COC(=O)c1ccc2c(=O)n3c(nc2c1)CCC3	none
COc1ccc2sc(SCCCS(=O)(=O)O)[n+](CCCS(=O)(=O)[O-])c2c1	none
CSc1ccc(-c2cc(=O)c3ccccc3o2)cc1	UBC9 SUMO inh 54
COc1ccc(C(=O)NNC(=O)Cc2ccc(-c3ccccc3)cc2)cc1OC	none
CC(=O)Nc1cccc(-c2nc3ccccc3s2)c1	none
Cc1cc(C(=O)CSc2nnc(N)s2)c(C)n1CCc1ccc(Cl)cc1	PHOSPHO1 block 73.7
COc1ccc(CC(=O)NNC(=O)c2cnccn2)cc1	M18AAP inhibitor 29.0
CC(Cn1cncn1)C(=O)N1CCN(S(=O)(=O)c2ccccc2)CC1 (configuration not stated)	none (no result: p97 inhibitor, G6PDH CS)
Cc1nn(C(C)c2n[nH]c(=S)n2-c2ccc(F)cc2)c(C)c1[N+](=O)[O-] (configuration not stated)	none
Cc1ccc(NC(=O)CSc2ccc(-c3cccnc3)nn2)c(C)c1	PHOSPHO1 block 72.8 (no result: p97 inhibitor, G6PDH CS)
O=C(OCC(=O)c1c[nH]c2ccccc12)c1ccco1	none
COc1ccc(N2C(=S)NC3N2C(=S)NC3(C)c2ccccc2)cc1 (configuration not stated)	PHOSPHO1 block 61
CC(C)NC(=S)N/N=C/c1ccc(N2CCOCC2)cc1	none
O=C(O)c1cccc(C(=O)O)c1	none (no result: p97 inhibitor, G6PDH CS)
CC(=O)Nc1ccc(S(=O)(=O)NC2=C(N3CCN(Cc4ccccc4)CC3)C(=O)c3ccccc3C2=O)cc1	PHOSPHO1 block 64.4
c1ccc(-c2nc3nonc3nc2-c2ccccc2)cc1	PHOSPHO1 block 67
CC(C)=CCc1cc(-c2oc3cc(O)cc(O)c3c(=O)c2O)ccc1O	none (no result: p97 inhibitor, PHOSPHO1 block, G6PDH CS, M18AAP inhibitor, UBC9 SUMO inh)
Cc1nn(CCc2n[nH]c(=S)n2-c2cccc(Cl)c2)c(C)c1[N+](=O)[O-]	PHOSPHO1 block 93
CN1CCc2cccc3c2[C@H]1Cc1ccc(O)c(O)c1-3	M18AAP inhibitor 34.5
CCNC(=S)NNC(=O)c1ccc(OC(F)F)cc1	PHOSPHO1 block 73
COc1ccc(C(CNC(=O)c2ccc(OC)c(S(=O)(=O)N3CCCC3)c2)N2CCCC2)cc1 (configuration not stated)	none (no result: p97 inhibitor, PHOSPHO1 block, G6PDH CS, M18AAP inhibitor, UBC9 SUMO inh)
Nc1nc(-c2ccco2)nn1C(=O)c1ccccc1	HDAC3 inhib 35.3
CCN(CCNS(=O)(=O)c1ccc2c(c1)oc(=O)n2C)c1ccccc1	none
CCOC(=O)/C=C(\C)Sc1cc(O)c2ccccc2c1O	p97 inhibitor 36, UBC9 SUMO inh 74 (no result: G6PDH CS, HDAC3 inhib)
CCCCCC(=O)NNC(=S)NC(=O)c1ccccc1[N+](=O)[O-]	none
CC(C)(C)NC(=O)CSc1nc2ccccc2n1-c1ccccc1	PHOSPHO1 block 62
Cc1nc(C(C)NC(=O)c2ccc(OC3CCN(Cc4ccccn4)CC3)cc2)c(C)s1 (configuration not stated)	PHOSPHO1 block 81.1 (no result: p97 inhibitor, G6PDH CS, UBC9 SUMO inh)
CC(C)C1Nc2ccc(C(=O)NCc3ccco3)cc2NC1=O (configuration not stated)	M18AAP inhibitor 30.1 (no result: p97 inhibitor, G6PDH CS)
CC(C)CNC(=S)NNC(=O)c1csc2ccccc12	PHOSPHO1 block 88
Cc1c(C(C)NC(=O)c2cc(COc3cccc4cnccc34)on2)cnn1C (configuration not stated)	none (no result: p97 inhibitor, G6PDH CS)
CCOC(=O)CCCNC(=O)CN1C(=O)NC(c2ccccc2)(c2ccccc2)C1=O	none (no result: p97 inhibitor, G6PDH CS)
CC(C)CC(C(=O)O)N1C(=O)C2C3C=CC(C2C1=O)C1C(=O)N(C(CC(C)C)C(=O)O)C(=O)C31 (configuration not stated)	none (no result: p97 inhibitor, G6PDH CS)
Cc1c(NC(=O)COC(=O)Cc2ccc(F)cc2)c(=O)n(-c2ccccc2)n1C	none (no result: p97 inhibitor, PHOSPHO1 block, G6PDH CS, M18AAP inhibitor, UBC9 SUMO inh)
CC(C)C[C@H](NC(=O)c1nc[nH]c1C(=O)NCC(=O)OC(C)(C)C)C(=O)OC(C)(C)C	HDAC3 inhib 30 (no result: p97 inhibitor, G6PDH CS, M18AAP inhibitor)
CN1C(=O)c2cccc3c(S(=O)(=O)NCCc4ccccc4)ccc1c23	UBC9 SUMO inh 56 (no result: p97 inhibitor, G6PDH CS)
COCC(C)n1c(C)cc(C(=O)CSc2nc(C)c(C)c(C)n2)c1C (configuration not stated)	none (no result: G6PDH CS)
O=c1cc(-c2ccc(F)cc2)oc2ccccc12	none (no result: PHOSPHO1 block, G6PDH CS, UBC9 SUMO inh)
CCCn1nc(NC(=O)CC(C)C)c2cc3ccccc3nc21	PHOSPHO1 block 69
CN(C)S(=O)(=O)c1ccc(C(=O)NCc2ccccn2)cc1	PHOSPHO1 block 62
CCCN(CC(=O)Nc1ccccc1C)C(=O)/C=C/c1ccc(S(=O)(=O)N2CCCCCC2)cc1	none (no result: p97 inhibitor, PHOSPHO1 block, G6PDH CS, M18AAP inhibitor, UBC9 SUMO inh)
COc1ccc(CC(=O)OCc2cc3ccccc3[nH]c2=O)cc1	none
O=C(NCCN1CCOCC1)NC1(C(F)(F)F)Oc2ccccc2O1	M18AAP inhibitor 72
CCOC(=O)c1sc(NC(=O)C2CC(=O)N(c3ccc(C)cc3)C2)nc1C (configuration not stated)	none (no result: p97 inhibitor, G6PDH CS)
COc1ccc(C(=O)NNc2ccccc2)cc1OC	PHOSPHO1 block 77
O=c1oc(-c2ccccc2Br)nc2ccccc12	HDAC3 inhib 44 (no result: p97 inhibitor, PHOSPHO1 block, G6PDH CS)
CCN(Cc1ccc2c(c1)OCCO2)C(=O)CSc1nc(C)nc2sc(C)c(C)c12	none (no result: p97 inhibitor, PHOSPHO1 block, G6PDH CS, M18AAP inhibitor, UBC9 SUMO inh)
CC1CCC(NC(=O)c2cc(S(=O)(=O)N3CCCCC3)ccc2N2CCOCC2)CC1 (configuration not stated)	none (no result: p97 inhibitor, PHOSPHO1 block, G6PDH CS, M18AAP inhibitor, UBC9 SUMO inh)
COc1ccccc1-n1cnnc1SCC(=O)N1CCN(C(=O)c2ccco2)CC1	none
COc1cccc2c1NC(C(=O)O)C1CC=CC21 (configuration not stated)	UBC9 SUMO inh 95
O=C(c1ccc([N+](=O)[O-])s1)N1CCN(c2ccc(C(F)(F)F)cn2)CC1	none (no result: p97 inhibitor, G6PDH CS)
O=C(O)COc1ccc(Br)cc1/C=N\Nc1ccccn1	none (no result: p97 inhibitor, G6PDH CS)
COc1ccccc1NC(=O)Cn1cnc2sc(C(=O)Nc3cc(OC)c(OC)c(OC)c3)c(C)c2c1=O	none (no result: p97 inhibitor, G6PDH CS)
Cc1ccc(NC(=O)CSc2nnc(Cc3csc(C)n3)o2)c(C)c1	none (no result: p97 inhibitor, PHOSPHO1 block, G6PDH CS, M18AAP inhibitor, UBC9 SUMO inh)
COc1cccc(/C=N/Nc2ncnc3c2[nH]c2ccc(C)cc23)c1OC	none (no result: G6PDH CS)
COc1cccc(Oc2cc(Cl)nc(N)n2)c1	none (no result: p97 inhibitor, PHOSPHO1 block, G6PDH CS)
CCN(CC)S(=O)(=O)c1cccc(-c2n[nH]c(=S)n2/N=C/c2ccc(OC)cc2)c1	PHOSPHO1 block 83, HDAC3 inhib inconclusive
N#CC1=C2SCN(Cc3ccccc3)CN2C(=O)CC1c1cccs1 (configuration not stated)	PHOSPHO1 block 68 (no result: HDAC3 inhib)

From PubChem
